# Reference: PubChem BioAssay
# Active and inactive are the calls of the source.
# Experiments:
# [1] = optical density shifts of acrAB sulA E. coli – strain DRC41, OD650, 48 h, E. coli filamentation inducer project, primary screen (AID 1152); settings: higher = more signal, called active from +8 up or from −8 down;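 also: E. coli MC1000 strain DRC41 lacking acrAB efflux pump and sulA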
# [2] = probe aLefty1 binding on compound microarray – biochemical, small-molecule microarray, 635/667 nm fluorescence, primary screen (AID 1153); settings: higher = more signal;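 also: score merges spot fluorescence with signal-to-noise ratio from the scanned slide images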
# [3] = plasmodial surface anion channel blockers, osmotic lysis – cell-based, P. falciparum Indochina, OD700, 1 h, primary screen (AID 1154); settings: P. falciparum Indochina infected RBC osmotic lysis, higher = more signal, called active from +8 up or from −8 down
# [4] = plasmodial surface anion channel blockers, osmotic lysis – cell-based, P. falciparum Indochina, OD700, 2 h, primary screen (AID 1155);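 also: lysis reports solute entry through the parasite surface anion channel PSAC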; settings: P. falciparum Indochina infected erythrocytes, higher = more signal, called active from +8 up or from −8 down
# [5] = changes in parasitized red cell lysis, either direction – P. falciparum Indochina, OD700, 3 h, PSAC antagonist project, primary screen (AID 1156); settings: P. falciparum-infected erythrocytes, osmotic lysis, higher = more signal, called active from +8 up or from −8 down
# [6] = plasmodial surface anion channel blockers, osmotic lysis – cell-based, P. falciparum Indochina, OD700, 18 h, primary screen (AID 1157); settings: P. falciparum Indochina infected erythrocytes, osmotic lysis OD700, 18 h; higher = more signal, called active from +8 up or from −8 down
# [7] = S6 kinase pathway phospho-S6 level changes – cell-based, A549, cytoblot, luminescence, serum-stimulated, primary screen (AID 1158); settings: 5 h, higher = more signal;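 also: serum-stimulated A549 lung adenocarcinoma cells; signal is phosphorylated S6 detected by cytoblot immunostaining with HRP secondary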
# [8] = molecular target: NADPH oxidase 2 (Homo sapiens) (UniProt P04839); assay: compounds shifting NOX2 Amplex Red fluorescence – cell-based, HEK293-NOX2, PMA-stimulated, NOX inhibitor project, primary screen (AID 1159); settings: 45 min, higher = more signal, called active from +8 up or from −8 down; also: test concentration not given here
# Chain of NADPH oxidase 2 (Homo sapiens) (P04839 whole entry, looked up): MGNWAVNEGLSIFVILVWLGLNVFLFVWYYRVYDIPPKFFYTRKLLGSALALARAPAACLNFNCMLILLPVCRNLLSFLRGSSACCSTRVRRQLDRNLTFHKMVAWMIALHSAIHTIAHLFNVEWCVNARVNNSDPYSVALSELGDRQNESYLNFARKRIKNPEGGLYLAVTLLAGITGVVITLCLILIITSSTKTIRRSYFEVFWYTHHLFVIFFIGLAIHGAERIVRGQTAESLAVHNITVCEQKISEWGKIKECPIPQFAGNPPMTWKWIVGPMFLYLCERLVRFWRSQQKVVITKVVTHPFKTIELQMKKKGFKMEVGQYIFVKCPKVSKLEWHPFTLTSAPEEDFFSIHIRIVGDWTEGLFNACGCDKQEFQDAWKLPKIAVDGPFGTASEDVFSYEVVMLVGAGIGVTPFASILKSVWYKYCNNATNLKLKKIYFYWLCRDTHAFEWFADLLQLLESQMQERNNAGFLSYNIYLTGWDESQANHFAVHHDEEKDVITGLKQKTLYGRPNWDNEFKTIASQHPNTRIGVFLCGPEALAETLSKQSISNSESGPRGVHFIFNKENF
# [9] = molecular target: NADPH oxidase 4 (Homo sapiens) (UniProt Q9NPH5); assay: compounds shifting NOX4 Amplex Red fluorescence – cell-based, HEK293-NOX4, tetracycline-induced, NOX inhibitor project, primary screen (AID 1160); settings: HEK293-NOX4, Amplex Red H2O2 fluorescence, 45 min; higher = more signal, called active from +8 up or from −8 down
# Chain of NADPH oxidase 4 (Homo sapiens) (Q9NPH5 whole entry, looked up): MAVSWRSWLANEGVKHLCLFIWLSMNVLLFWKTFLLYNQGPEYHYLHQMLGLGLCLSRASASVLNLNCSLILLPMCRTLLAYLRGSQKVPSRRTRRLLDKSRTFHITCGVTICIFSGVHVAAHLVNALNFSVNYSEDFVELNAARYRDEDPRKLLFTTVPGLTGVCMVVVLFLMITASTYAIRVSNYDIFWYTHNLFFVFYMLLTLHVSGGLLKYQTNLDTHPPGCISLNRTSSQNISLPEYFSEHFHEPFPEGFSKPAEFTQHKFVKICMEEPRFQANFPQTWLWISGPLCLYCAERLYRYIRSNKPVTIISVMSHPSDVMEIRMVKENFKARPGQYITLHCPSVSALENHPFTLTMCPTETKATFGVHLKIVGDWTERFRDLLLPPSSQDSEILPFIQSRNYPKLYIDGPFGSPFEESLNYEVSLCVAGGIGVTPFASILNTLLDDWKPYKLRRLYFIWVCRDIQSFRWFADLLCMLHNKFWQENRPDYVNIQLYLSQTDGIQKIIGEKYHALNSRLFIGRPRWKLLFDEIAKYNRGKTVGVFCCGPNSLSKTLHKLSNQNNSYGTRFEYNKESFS
# [10] = molecular target: NADPH oxidase 5 (Homo sapiens) (UniProt Q96PH1); assay: compounds shifting NOX5 Amplex Red fluorescence – cell-based, HEK293-NOX5, NOX inhibitor project, primary screen (AID 1161); settings: HEK293-NOX5, ionomycin, 45 min, higher = more signal
# Chain of NADPH oxidase 5 (Homo sapiens) (Q96PH1 whole entry, looked up): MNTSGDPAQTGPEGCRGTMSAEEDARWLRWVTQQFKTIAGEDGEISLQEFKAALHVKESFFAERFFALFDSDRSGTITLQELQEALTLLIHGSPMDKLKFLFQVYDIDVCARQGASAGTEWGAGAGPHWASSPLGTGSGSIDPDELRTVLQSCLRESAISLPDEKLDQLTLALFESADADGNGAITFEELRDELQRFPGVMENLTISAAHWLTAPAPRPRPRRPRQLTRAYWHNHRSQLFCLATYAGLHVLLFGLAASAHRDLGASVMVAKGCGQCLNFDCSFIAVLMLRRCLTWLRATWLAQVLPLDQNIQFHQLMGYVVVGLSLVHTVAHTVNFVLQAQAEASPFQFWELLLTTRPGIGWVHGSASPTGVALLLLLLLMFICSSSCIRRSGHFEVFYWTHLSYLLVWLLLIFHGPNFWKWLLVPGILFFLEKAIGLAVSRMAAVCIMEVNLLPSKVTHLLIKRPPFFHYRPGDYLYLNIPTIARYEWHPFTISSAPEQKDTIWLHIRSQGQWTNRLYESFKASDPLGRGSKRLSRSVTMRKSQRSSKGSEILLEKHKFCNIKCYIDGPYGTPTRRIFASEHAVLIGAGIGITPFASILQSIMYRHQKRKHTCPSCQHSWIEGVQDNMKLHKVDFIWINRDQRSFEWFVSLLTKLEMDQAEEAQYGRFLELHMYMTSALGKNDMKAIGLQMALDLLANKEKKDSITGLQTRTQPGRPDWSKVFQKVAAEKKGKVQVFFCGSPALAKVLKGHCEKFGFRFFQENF
SMILES,z-score [1],composite z-score [2],z-score [3],z-score [4],z-score [5],z-score [6],z-score [7],z-score [8],z-score [9],z-score [10]
CN1C(=O)C2C=CC(C(O)c3ccc(Br)cc3)N(N(c3ccccc3)c3ccccc3)C2C1=O (stereo not given),-1.19 (inactive),0.446,15.4 (active),3.08 (inactive),0.948 (inactive),1.76 (inactive),-0.0423,1.2 (inactive),0.184 (inactive),0.24
C=CCOC(=O)[C@H]1[C@@H]2C(=O)O[C@@H](c3ccccc3)[C@@H](c3ccccc3)N2[C@@H](c2ccc(OCCOC(=O)[C@H]3C[C@H]4C(=O)N5CCC[C@H]5C(=O)N4[C@H]3c3cccc(OCCO)c3)cc2)[C@]12C(=O)Nc1ccc(I)cc12,-0.709 (inactive),1.72,0.491 (inactive),0.641 (inactive),-2.53 (inactive),0.131 (inactive),-0.0041,-0.669 (inactive),0.165 (inactive),0.261
CCCC[C@@H](O)C1=C(C)C[C@H]2C(=O)N(Cc3ccccc3)C(=O)[C@H]2[C@H]1CO,0.969 (inactive),0.0736,2.44 (inactive),-0.252 (inactive),-0.347 (inactive),0.206 (inactive),0.431,-0.789 (inactive),0.358 (inactive),-0.0632
CCc1cc2c(nc1CC)CCN(CCC(C)=NOC[C@@H](O)[C@H]1O[C@@H]3OC(C)(C)O[C@@H]3[C@H]1O)C2,-1.12 (inactive),-0.179,0.202 (inactive),-0.336 (inactive),0.0286 (inactive),0.0977 (inactive),-0.512,0.336 (inactive),0.494 (inactive),2.57
N#Cc1ccc(NN2C(C(O)c3cc(C(F)(F)F)cc(C(F)(F)F)c3)C=CC3C(=O)N(c4ccccc4)C(=O)C32)cc1 (stereo not given),-1.54 (inactive),0.0971,4.78 (inactive),2.32 (inactive),-3.13 (inactive),1.54 (inactive),-1.07,-1.19 (inactive),-3.23 (inactive),-1.4
COc1ccccc1CN1C(=O)c2ccccc2[C@@]2(Cc3ccccc3N(C(C)C)C2=O)[C@@H]1c1ccc(CO)cc1,1.74 (inactive),0.0371,0.0937 (inactive),-0.756 (inactive),-0.964 (inactive),-0.876 (inactive),1.79,-0.437 (inactive),0.215 (inactive),1.04
CCOC(=O)CCN1C(=O)[C@H]2[C@H]3[C@H](O)[C@H](O)CC(=NOC[C@@H](O)COCc4ccco4)[C@H]3CC[C@H]2C1=O,-0.923 (inactive),-0.101,0.73 (inactive),-1.31 (inactive),0.318 (inactive),-2.76 (inactive),0.141,-0.343 (inactive),0.0781 (inactive),-0.498
CS(=O)(=O)CCOC(=O)C1=CC(CCCO)=CC(c2cccs2)N(Cc2cccc(OC(F)(F)F)c2)C=C1C(=O)OCCS(C)(=O)=O (stereo not given),-0.697 (inactive),0.217,6.83 (inactive),1.56 (inactive),0.813 (inactive),0.969 (inactive),-0.0175,-0.895 (inactive),-1.15 (inactive),-2.09
O=C1[C@H]2[C@H]3[C@H](O)[C@H](O)CC(=NO[C@@H]4O[C@H](CO)[C@@H](O)[C@H](O)[C@H]4O)[C@@H]3CC[C@H]2C(=O)N1Cc1ccccc1,0.755 (inactive),-0.115,1.3 (inactive),0.893 (inactive),0.742 (inactive),0.475 (inactive),0.62,0.0811 (inactive),1.14 (inactive),-0.0503
COCC1=C2[C@@H](CCc3ccccc3)OB(O)C[C@@H]2n2c(=O)n(-c3ccccc3)c(=O)n2C1,-0.144 (inactive),-0.0816,1.88 (inactive),-0.256 (inactive),-0.698 (inactive),-0.235 (inactive),0.214,-0.421 (inactive),-2.2 (inactive),-1.48
COCCCNC(=O)[C@@]1(C)c2ccccc2C(=O)N(Cc2ccc(OC(F)(F)F)cc2)[C@H]1c1ccc(CO)cc1,0.906 (inactive),-0.191,2.23 (inactive),0.123 (inactive),1.06 (inactive),-0.0648 (inactive),-0.459,-0.599 (inactive),1.18 (inactive),0.247
COc1ccc(O[C@H]2C=C[C@@H](c3ccccc3)O[C@@H]2COC(=O)CCC(C)=NO[C@@H](C)c2cc(-c3c(C)cc(C)cc3C)no2)cc1,0.409 (inactive),-0.378,0.595 (inactive),0.322 (inactive),0.488 (inactive),0.245 (inactive),-0.0348,1.18 (inactive),-0.00862 (inactive),-1.09
CO[C@@H]1COC(=O)CC=C[C@@H](C)COC(=O)[C@H](COCc2ccccc2)NC(=O)CC=C[C@H]1C,-0.0825 (inactive),-0.363,0.391 (inactive),0.331 (inactive),0.195 (inactive),0.403 (inactive),-0.186,0.978 (inactive),-1.24 (inactive),0.941
COC(=O)[C@@H]1CC[C@H](C)[C@@H](c2ccc(C)cc2)N1C(=O)c1ccc(C=NOC(C)CN2CCCCc3nc(C)c(C)cc32)cc1 (stereo not given in full),0.173 (inactive),-0.0449,1.21 (inactive),0.369 (inactive),1.03 (inactive),0.367 (inactive),-0.122,-0.202 (inactive),-1.62 (inactive),0.64
CCOC(=O)[C@H](Cc1ccccc1)NC(=O)CCC1CC(OC(=O)NCc2ccc3c(c2)OCO3)CC2(CCCC(COC(=O)NCc3ccccc3)O2)O1 (stereo not given in full),0.0722 (inactive),-0.101,0.0765 (inactive),0.979 (inactive),-1.37 (inactive),0.565 (inactive),-0.0074,-0.988 (inactive),0.852 (inactive),0.562
Cc1ccc(S[C@]2(C(=O)O)CC(=O)N(Cc3ccccc3)[C@@H]2c2ccc(CO)cc2I)cc1,-0.308 (inactive),0.157,13.9 (active),2.07 (inactive),1.47 (inactive),0.842 (inactive),-0.31,1.71 (inactive),-2.26 (inactive),0.38
COC(=O)CC1OC1[C@H](C)[C@@H](OC)C(C)C (stereo not given in full),0.547 (inactive),-0.0186,2.66 (inactive),-0.0353 (inactive),-0.324 (inactive),-0.146 (inactive),0.0023,-1.33 (inactive),-1.67 (inactive),-1.45
CCN1C(=O)[C@H]2[C@H]3[C@H](O)[C@H](O)CC(=NOC(C)CN4CCCCc5nc(C)c(C)cc54)[C@@H]3CC[C@H]2C1=O (stereo not given in full),0.803 (inactive),-0.106,0.29 (inactive),0.15 (inactive),0.363 (inactive),0.317 (inactive),-0.518,-0.588 (inactive),-0.245 (inactive),-0.239
COC(=O)[C@@H]1CC[C@H](C)[C@@H](c2ccc(C)cc2)N1C(=O)c1ccc(C=NOC[C@@H](O)COCc2ccco2)cc1,1.06 (inactive),-0.255,5.79 (inactive),0.944 (inactive),-0.0224 (inactive),1.05 (inactive),-1.05,-0.0479 (inactive),-0.0106 (inactive),0.254
CCc1cc2c(nc1CC)CCN(CCC(C)=NOC(C)CN1CCCc3nc(C)c(C)cc31)C2 (stereo not given),-1.97 (inactive),0.876,2.25 (inactive),-0.0243 (inactive),0.0813 (inactive),0.146 (inactive),-1.08,-1.41 (inactive),-0.293 (inactive),-1.86
CC1CC/C=C\[C@H]2OC34C=CCN(Cn5nnc6ccccc65)C(=O)[C@H]3N(CCO)C(=O)[C@@H]4C2C(=O)O1 (stereo not given in full),2.49 (inactive),-0.155,2.87 (inactive),0.218 (inactive),-1.23 (inactive),-0.752 (inactive),1.03,1.44 (inactive),0.285 (inactive),2.67
O=C1O[C@@H](c2ccccc2)[C@@H](c2ccccc2)N2[C@@H](c3ccc(OCCO)cc3)[C@]3(C(=O)Nc4ccc(C#CCCO)cc43)[C@@H](C(=O)N3CCCCCCC3)[C@H]12,0.974 (inactive),2.79,4.33 (inactive),1.27 (inactive),0.526 (inactive),0.737 (inactive),-0.178,1.6 (inactive),0.824 (inactive),1.08
CC(CCC(=O)OC[C@H]1O[C@H](C#Cc2ccccc2)C=C[C@@H]1Oc1ccc(C)cc1)=NOC[C@@H](O)[C@H]1O[C@@H]2OC(C)(C)O[C@@H]2[C@H]1O,0.715 (inactive),-0.193,14.2 (active),1.9 (inactive),0.0766 (inactive),1.05 (inactive),0.078,-1.55 (inactive),-0.00198 (inactive),-1.2
